Activity calls are given as the source filed them. The call rests on the fitted dose curve; in most records, active means well fitted curve in the direction sought with a large enough effect in the repeat runs; inconclusive means weak or mixed curves; inactive means flat fitted curve, though single readings scatter.
On the % scale 0 is the no-effect control and ±100 the full control effect.

One test can be described thus: qHTS assay to test for compound auto fluorescence at 535 nm (green) in HEK293 cells (AID 720680). The settings on record: green autofluorescence 485/535 nm; series mostly up to 91.3 µM.
As to `CN(C)C(=O)NC1(c2ccccc2)CCN(CCC[C@]2(c3ccc(Cl)c(Cl)c3)CCCN(C(=O)c3ccccc3)C2)CC1`, the fluorescence, % of fluorescein was -0.116% [at 18.6 µM] (inactive).
Regarding `COC(=O)N[C@H](C(=O)N[C@@H](Cc1ccccc1)[C@@H](O)CN(Cc1ccc(-c2ccccn2)cc1)NC(=O)[C@@H](NC(=O)OC)C(C)(C)C)C(C)(C)C`, the call was inactive.
On the same count and under the same terms, in the case of `COc1ccc(S(=O)(=O)Nc2nnc(CC(C)C)s2)cc1` it was “inactive”; in that of `CCCCNC(=S)NCCCC`, “inactive”; in that of `FC(F)(F)C(Cl)(Cl)Cl`, “inactive”.
As for `COc1ccccc1OCC(O)COC(N)=O` (centres undefined), the fluorescence, % of fluorescein is -0.023% [at 18.6 µM] (inactive).
Regarding `O=Cc1ccc(F)c(Br)c1`, the outcome was inactive.
The same measure, in the same setting: then `Cc1cc(NS(=O)(=O)c2ccc(N)cc2)nc(C)n1`, with “inactive”.
Regarding `COc1ccccc1N1CCN(CCCNc2cc(=O)n(C)c(=O)n2C)CC1`, the outcome was inactive.
The same measure, in the same setting: then `CCCCCCC`, with “inactive”.
Consider `CCCCNc1cc(C(=O)O)cc(S(N)(=O)=O)c1Oc1ccccc1`, for which the fluorescence, % of fluorescein was -0.0725% [at 18.6 µM] (inactive).
As to `CC(C)OC(C)C`, the compound was classed as inactive.
On to `Cc1cc(S(=O)(=O)O)c(N)cc1Cl`, for which the call was inactive.
For the compound `COc1cc(N)c(Cl)cc1C(=O)NC1CCN(Cc2ccccc2)CC1`, the fluorescence, % of fluorescein is 0.0161% [at 18.6 µM] (inactive).
`C=CC1CO1` (centres undefined): the result was inactive.
Take `C[C@]12C(=O)OC(=O)[C@H]1[C@H]1C=C[C@@H]2C1`: the compound was called inactive.
For `CC(CNC1CCCCC1)OC(=O)c1ccccc1` (centres undefined), the fluorescence, % of fluorescein was 0.0598% [at 18.6 µM] (inactive).
As to `C=CC(C)(O)CC/C=C(\C)CCC=C(C)C` (centres undefined), the call was inactive.
Still for that read-out and setting: in the case of `CCOc1ccccc1N` it was “inactive”.
Turning to `CCN[C@H]1CN(CCCOC)S(=O)(=O)c2sc(S(N)(=O)=O)cc21`, the fluorescence, % of fluorescein was -0.0786% [at 18.6 µM] (inactive).
On to `CC(C)C1=CC2=CC[C@@H]3[C@](C)(CCC[C@@]3(C)C(=O)O)[C@H]2CC1`, for which the compound was called inactive.
Regarding `CC1(C)O[C@@H]2C[C@H]3[C@@H]4CCC5=CC(=O)CC[C@]5(C)[C@@]4(F)[C@@H](O)C[C@]3(C)[C@]2(C(=O)CCl)O1`, the fluorescence, % of fluorescein is -0.0811% [at 18.6 µM] (inactive).

The nature of another test: qHTS assay to test for compound auto fluorescence at 460 nm (blue) in HEK293 cell free culture (AID 720681). The settings on record: cell-free medium, autofluorescence 405/460 nm (blue); series mostly up to 91.3 µM. Summed up:
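Test compounds were pinned into cell-free culture medium (DMEM with 10% FBS) and fluorescence was read directly at Ex/Em 405/460 nm. Signals were expressed as fluorescence equivalents of triamterene, with DMSO vehicle as control.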
Regarding `CN(C)C(=O)NC1(c2ccccc2)CCN(CCC[C@]2(c3ccc(Cl)c(Cl)c3)CCCN(C(=O)c3ccccc3)C2)CC1`, the fluorescence, % of fluorescent control was 0.05% [at 18.6 µM] (inactive).
For the compound `CCN1CC(CCN2CCOCC2)C(c2ccccc2)(c2ccccc2)C1=O` (centres undefined), the compound was classed as inactive.
For `CCCCNC(=S)NCCCC`, the result was inactive.
Still for that read-out and setting: in the case of `FC(F)(F)C(Cl)(Cl)Cl` it was “inactive”.
Turning to `COc1ccccc1OCC(O)COC(N)=O` (centres undefined), the fluorescence, % of fluorescent control was 0.143% [at 18.6 µM] (inactive).
For `O=Cc1ccc(F)c(Br)c1`, the compound was called inactive.
With `C=CCc1cc(OC)c(O)c(C(=O)NCCO)c1`, the outcome was inactive.
As for `Cc1cc(NS(=O)(=O)c2ccc(N)cc2)nc(C)n1`, the outcome was inactive.
As for `COc1ccccc1N1CCN(CCCNc2cc(=O)n(C)c(=O)n2C)CC1`, the compound was classed as inactive.
`CCCCCCC`: the call was inactive.
Regarding `CCCCNc1cc(C(=O)O)cc(S(N)(=O)=O)c1Oc1ccccc1`, the fluorescence, % of fluorescent control is -0.0083% [at 18.6 µM] (inactive).
With `CC(C)OC(C)C`, the compound was called inactive.
For `Cc1cc(S(=O)(=O)O)c(N)cc1Cl`, the result was inactive.
On to `COc1cc(N)c(Cl)cc1C(=O)NC1CCN(Cc2ccccc2)CC1`, for which the fluorescence, % of fluorescent control was -0.0892% [at 18.6 µM] (inactive).
As to `CCOC(=O)NCCC[Si](OCC)(OCC)OCC`, the call was inactive.
Same read-out and setting: then `CCN(O)CC`, with “inactive”.
Turning to `O=S(=O)(O)C(F)(F)F`, the call was inactive.
On the same count and under the same terms, then `C=CC1CO1` (centres undefined), with “inactive”; and `C[C@]12C(=O)OC(=O)[C@H]1[C@H]1C=C[C@@H]2C1`, with “inactive”; and `CCCCC1CCC(=O)O1` (centres undefined), with “inactive”.
Take `CC(CNC1CCCCC1)OC(=O)c1ccccc1` (centres undefined): the fluorescence, % of fluorescent control is 0.0629% [at 18.6 µM] (inactive).
In the case of `C=CC(C)(O)CC/C=C(\C)CCC=C(C)C` (centres undefined), the outcome was inactive.
With `CCN[C@H]1CN(CCCOC)S(=O)(=O)c2sc(S(N)(=O)=O)cc21`, the fluorescence, % of fluorescent control is 0.113% [at 18.6 µM] (inactive).
On to `C=CCCCCCCCCO`, for which the compound was classed as inactive.
The same measure, in the same setting: then `O=C(C(Cl)Cl)N1CCOC12CCCCC2`, with “inactive”; and `CC(C)C1=CC2=CC[C@@H]3[C@](C)(CCC[C@@]3(C)C(=O)O)[C@H]2CC1`, with “inactive”.

A short description of another test: qHTS assay to test for compound auto fluorescence at 535 nm (green) in HEK293 cell free culture (AID 720682). The following applies: cell-free medium, green autofluorescence 485/535 nm, stronger effect = higher value; series mostly up to 91.3 µM. Summed up:
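Each library compound, or DMSO control, is added by pintool to medium alone, comprising DMEM and 10% FBS. Emission at 535 nm following 485 nm excitation is quantified against fluorescein.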
Regarding `CN(C)C(=O)NC1(c2ccccc2)CCN(CCC[C@]2(c3ccc(Cl)c(Cl)c3)CCCN(C(=O)c3ccccc3)C2)CC1`, the activity change is 0.0134% [at 18.6 µM] (inactive).
On the same count and under the same terms, then `CCCCOc1cc(C(=O)NCCN(CC)CC)c2ccccc2n1`, with -0.0175% [at 18.6 µM] (inactive).
For the compound `COC(=O)N[C@H](C(=O)N[C@@H](Cc1ccccc1)[C@@H](O)CN(Cc1ccc(-c2ccccn2)cc1)NC(=O)[C@@H](NC(=O)OC)C(C)(C)C)C(C)(C)C`, the result was inactive.
On the same count and under the same terms, then `COc1ccc(S(=O)(=O)Nc2nnc(CC(C)C)s2)cc1`, with “inactive”.
Still for that read-out and setting: then `CCN1CC(CCN2CCOCC2)C(c2ccccc2)(c2ccccc2)C1=O` (centres undefined), with “inactive”; and `NC/C=C/C(=O)O`, with “inactive”; and `CCCCNC(=S)NCCCC`, with “inactive”.
For `CCCOCCC`, the call was inactive.
As for `FC(F)(F)C(Cl)(Cl)Cl`, the compound was classed as inactive.
Regarding `COc1ccccc1OCC(O)COC(N)=O` (centres undefined), the activity change was 0.0183% [at 18.6 µM] (inactive).
Regarding `O=Cc1ccc(F)c(Br)c1`, the compound was called inactive.
Consider `C=CCc1cc(OC)c(O)c(C(=O)NCCO)c1`, for which the outcome was inactive.
On the same count and under the same terms, in the case of `C=CCCC=C` it was “inactive”.
For `Cc1cc(NS(=O)(=O)c2ccc(N)cc2)nc(C)n1`, the call was inactive.
As to `COc1ccccc1N1CCN(CCCNc2cc(=O)n(C)c(=O)n2C)CC1`, the compound was called inactive.
The same measure, in the same setting: in the case of `CCCCCCC` it was “inactive”.
Consider `CCCCNc1cc(C(=O)O)cc(S(N)(=O)=O)c1Oc1ccccc1`, for which the activity change was -0.0379% [at 18.6 µM] (inactive).
With `CC(C)OC(C)C`, the result was inactive.
`Cc1cc(S(=O)(=O)O)c(N)cc1Cl`: the result was inactive.
Take `COc1cc(N)c(Cl)cc1C(=O)NC1CCN(Cc2ccccc2)CC1`: the activity change is -0.0003% [at 18.6 µM] (inactive).
Turning to `CCOC(=O)NCCC[Si](OCC)(OCC)OCC`, the call was inactive.
For the compound `CCN(O)CC`, the compound was called inactive.
For `O=S(=O)(O)C(F)(F)F`, the call was inactive.
Regarding `Cc1cccc(C)c1NC(=O)CN1CCCCCC1`, the call was inactive.
As for `C=CC1CO1` (centres undefined), the call was inactive.
Consider `C[C@]12C(=O)OC(=O)[C@H]1[C@H]1C=C[C@@H]2C1`, for which the compound was classed as inactive.
Still for that read-out and setting: then `CCCCC1CCC(=O)O1` (centres undefined), with “inactive”.
Same read-out and setting: in the case of `C1CSCCS1` it was “inactive”.
Turning to `CC(CNC1CCCCC1)OC(=O)c1ccccc1` (centres undefined), the activity change was 0.0004% [at 18.6 µM] (inactive).
Regarding `C=CC(C)(O)CC/C=C(\C)CCC=C(C)C` (centres undefined), the outcome was inactive.
On the same count and under the same terms, in the case of `CCOc1ccccc1N` it was “inactive”.
As to `CCN[C@H]1CN(CCCOC)S(=O)(=O)c2sc(S(N)(=O)=O)cc21`, the activity change was -0.0447% [at 18.6 µM] (inactive).
On to `C=CCCCCCCCCO`, for which the compound was classed as inactive.
Take `O=C(C(Cl)Cl)N1CCOC12CCCCC2`: the compound was classed as inactive.
Still for that read-out and setting: then `CC(C)C1=CC2=CC[C@@H]3[C@](C)(CCC[C@@]3(C)C(=O)O)[C@H]2CC1`, with “inactive”.
On to `CC1(C)O[C@@H]2C[C@H]3[C@@H]4CCC5=CC(=O)CC[C@]5(C)[C@@]4(F)[C@@H](O)C[C@]3(C)[C@]2(C(=O)CCl)O1`, for which the activity change is 0.0954% [at 18.6 µM] (inactive).

The record behind these values is PubChem BioAssay (Tox21).
